# Laboratory results as given in PubChem BioAssay AID720518 (National Center for Advancing Translational Sciences (NCATS), 2013).
# Inconclusive results are not listed. Where a call stands in place of a potency, no number is given. Calls of active or inactive are those of the source. Calls follow the shape of the full dose curve.
# Assay: qHTS for Inhibitors of Cell Surface uPA Generation: Wild-type Protective Antigen (WT-PrAg) Counterscreen for Cherry-picked Compounds
# Conditions: cells, WT protective antigen toxicity counterscreen; series mostly up to 115 µM
row,Compound,Potency
1,Cc1ccc(S(=O)(=O)N2CCOCC2)cc1NC(=O)CSc1nc(N)cc(N)n1,inactive
2,O=C(CCc1ccccc1)NNC(=O)c1cccc(F)c1,inactive
3,O=C(NCc1ccco1)/C(=C\c1cccs1)NC(=O)c1ccccc1,inactive
4,CS(=O)(=O)N1CCC(C(=O)Nc2ccccc2)CC1,inactive
5,O=P1(NCCCl)OCCCN1CCCl (stereo not drawn),inactive
6,NS(=O)(=O)c1ccc(CCNC(=O)c2ccc(Cl)s2)cc1,inactive
7,Nc1cc(=O)[nH]c(SCC(=O)Nc2cccc([N+](=O)[O-])c2)n1,inactive
8,Cc1ccccc1NC(=O)N1CCN(c2ncccn2)CC1,inactive
9,O=C1[C@H]2[C@@H](c3ccc(F)cc3)N3C(=O)N(c4cccc(F)c4)C(=O)[C@@]3(Cc3ccc(Cl)cc3)[C@H]2C(=O)N1C1CCCCC1,inactive
10,CCCCCOC(=O)Nc1nnc(CCCCC)s1,inactive
11,CCOC(=O)CC(=O)CSc1nc2c(C)c(C)ccc2cc1C,inactive
12,C[C@@H](NC(=O)c1nc[nH]c1C(=O)NCc1ccc(CNC(=O)OC(C)(C)C)cc1)c1ccccc1,inactive
13,Cc1cccc(C(=O)NCC(=O)OCC(=O)NC2CCCCCCC2)c1,inactive
14,C[N+](C)(C)CCOC(=O)CBr,inactive
15,Cc1cccn2c(CNCC(C)Oc3cccnc3)c(C(=O)N3CCOCC3)nc12 (stereo not drawn),inactive
16,COc1cc(C(=O)N/N=C(\Cc2ncc[nH]2)c2ccccc2)cc(OC)c1OC,inactive
17,COCc1cc(C)nc2sc(C(=O)Nc3nccs3)c(N)c12,inactive
18,O=C1C=C(NNC(=O)c2ccncc2)CC(c2ccccc2)C1 (stereo not drawn),inactive
